Assay outcomes: PubChem, National Center for Advancing Translational Sciences (NCATS)
FUS yeast rescue: suppressors of FUS proteinopathy in yeast | S. cerevisiae FUS-expressing, growth rescue, OD600, 24 h | Potency, µM (top dose mostly 76.6 µM), most hits filed as activators | 0.24% of 390,000 active | AID 1347120; further: nearly all actives have a fitted effect of over 55% in size
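Yeast expressing FUS under galactose induction, OD 0.005 in 2% galactose medium; compounds in a dilution series, 24 h at 30C. Growth rescue by absorbance at 600 nm; CP55940 positive control, DMSO negative.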
TDP-43 yeast inh: inhibitors of TDP-43 toxicity in yeast | TDP-43 expressing yeast growth rescue, BacTiter-Glo, 24 h | Potency, µM (top dose mostly 46.1 µM), usual class: activators | 1.8% of 410,000 active; further: nearly all actives have a fitted effect of over 50% in size
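In this qHTS, compounds that restore growth of yeast expressing TDP-43 appear as activators. Cells (OD600=0.02, galactose medium, raffinose-pregrown) are incubated with compound 24 hr at 30 deg C and growth is quantified by BacTiter-Glo.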
aSyn rescue: rescues yeast growth from alpha-synuclein toxicity | Yeast expressing alpha-synuclein, growth rescue, BacTiter-Glo, 24 h | Potency, µM (top dose mostly 46.1 µM), most hits filed as activators | 0.14% of 370,000 active | AID 652106; further: nearly all actives have a fitted effect of over 65% in size
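Screening used galactose-induced yeast with toxic alpha-synuclein levels, exposed to compound for 24 hr at 30 deg C. Cell growth, read with BacTiter-Glo luminescence, gave the measured signal.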
Abeta rescue: A-beta toxicity reversal in yeast | 0.063% of 410,000 active | Potency, µM (doses to about 46.1 µM), hits mostly activators | yeast expressing A-beta42, growth rescue, OD600, 48 h; response scale: 0% DMSO, 100% iron-clioquinol control; further: nearly all actives have a fitted effect of over 55% in size
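Growth rescue measured by 600 nm absorbance after 48 h yeast culture at 30 C with compound. Values normalized between DMSO and an equimolar ferric chloride plus clioquinol control.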
Each line names hits and unclear results; the compound was inactive in the other large screens. Rows were chosen to be rich in hits. Some 2.1% of all compounds tested hit in one or more screens of this group. The call rests on the fitted dose curve; in most records, active means well fitted curve in the direction sought with a large enough effect; inconclusive means small, poorly fitted or top-dose-only effect, or another doubt; inactive means no such curve, though single readings can be large; an effect the other way counts as inactive or inconclusive.

COC(=O)c1ccc2nc(-c3ccc(F)cc3)c(Cc3ccccc3OC)n2c1	TDP-43 yeast inh 22µM
O=C(NNC(=O)c1ccc(Cl)cc1Cl)c1csc(-c2cccnc2)n1	none
COc1ccc(N2CCN(c3ccc(-c4nc(-c5ccccc5)no4)cc3[N+](=O)[O-])CC2)cc1	none (no result: aSyn rescue)
O=C(c1cc(-c2ccc(O)cc2)on1)N1CCN(c2ccccc2)CC1	TDP-43 yeast inh 10µM
COCCCN1C(=O)[C@H](CC(=O)NCc2ccccc2)[C@]2(C(=O)OC)CCCCC=C12	none (no result: TDP-43 yeast inh, aSyn rescue, Abeta rescue)
Cc1ccc(Cc2cnc(N3C(=N)SC(C)C3=O)s2)cc1 (configuration not stated)	TDP-43 yeast inh inconclusive
Cc1ccc(N2C(=O)C(c3c(C)[nH]n(-c4ccccc4)c3=O)(C(F)(F)F)C3=C2CC(C)(C)CC3=O)cc1 (configuration not stated)	none
COc1cccc(C(NC(C)=O)c2nc(-c3cccs3)cs2)c1 (configuration not stated)	TDP-43 yeast inh inconclusive
CCN1C(=O)[C@H]2[C@@H](c3ccc(-c4ccccc4)cc3)N3CCC[C@@]3(C(=O)OC)[C@H]2C1=O	FUS yeast rescue inconclusive, TDP-43 yeast inh 35.5µM, Abeta rescue inconclusive
CC(C)(C)c1ccc(C(=O)Nc2cccnc2)cc1	TDP-43 yeast inh 14µM
Clc1cccc(-c2cc3nc(NCCOc4ccccc4)ccn3n2)c1	none
CC(=O)N1CCc2cc(S(=O)(=O)NCCC(=O)N(C)Cc3ccccc3F)ccc21	none (no result: TDP-43 yeast inh, aSyn rescue, Abeta rescue)
O=C(OCc1ccccc1Cl)c1cccnc1Cl	none
C#CCN1C(C(=O)OC)CN(CCCCCC)CCS1(=O)=O (configuration not stated)	none (no result: TDP-43 yeast inh, aSyn rescue, Abeta rescue)
COc1ccccc1CCNC(=O)C(=O)NCC(c1cccs1)S(=O)(=O)c1ccc(F)cc1 (configuration not stated)	none (no result: aSyn rescue)
O=C(/C=C/c1ccco1)NC(=S)Nc1ccccc1N1CCCC1	FUS yeast rescue inconclusive, TDP-43 yeast inh 22.4µM, Abeta rescue inconclusive
Cc1cccc(-c2nc(SCC(=O)Nc3ccc4c(c3)OCCO4)c(-c3ccccc3)[nH]2)c1	FUS yeast rescue inconclusive, TDP-43 yeast inh 35µM (no result: aSyn rescue)
Cc1ccc(NC(=O)c2ccoc2C)cc1C	none
O=[N+]([O-])c1ccc(Nc2nc(NCCN3CCOCC3)nc(Nc3ccc(I)cc3)n2)cc1	none (no result: FUS yeast rescue, TDP-43 yeast inh, Abeta rescue)
Cc1cc(Nc2ccc(C)c(Cl)c2)n2nc(Cc3ccccc3)nc2n1	TDP-43 yeast inh 22µM (no result: aSyn rescue)
CC1C=Cc2ccccc2N1C(=O)c1ccccc1 (configuration not stated)	none
O=S1(=O)c2c(NCc3ccco3)cccc2Oc2ccccc2CN1Cc1cn(Cc2cccc(F)c2)nn1	none (no result: TDP-43 yeast inh, aSyn rescue, Abeta rescue)
Brc1cccc(-c2nnn3c2nc(NCc2ccc4c(c2)OCO4)c2ccccc23)c1	none (no result: aSyn rescue)
COc1ccc(C(=O)Cn2c(C)nc([N+](=O)[O-])c2Br)cc1	TDP-43 yeast inh inconclusive
Cc1ccc(C)c(N2CCN(C(=O)C3CCCN(c4ncnc5c4nc4n5CCCCC4)C3)CC2)c1 (configuration not stated)	FUS yeast rescue inconclusive, TDP-43 yeast inh 25µM
CN1CCN(CCCNC(=O)c2cc3c(-c4ccc(Cl)cc4)nn(C)c3s2)CC1	none
CN(Cc1cccs1)c1ncnc2sccc12	TDP-43 yeast inh 13µM
Clc1ccc(-c2nc3ccc(Br)cn3c2Cc2cccc(Cl)c2)cc1	TDP-43 yeast inh 31.6µM
CC1C(=O)OC(c2ccc(Cl)cc2)C(C)(C)C1=O (configuration not stated)	TDP-43 yeast inh inconclusive
c1ccc(Cn2c(SCc3nc4ccccc4s3)nnc2-c2ccco2)cc1	FUS yeast rescue inconclusive, TDP-43 yeast inh 14µM
C[C@H](CO)N1C[C@H](C)[C@@H](CN(C)C(=O)Nc2ccc(C(F)(F)F)cc2)Oc2c(NC(=O)Nc3ccc4c(c3)OCO4)cccc2C1=O	FUS yeast rescue inconclusive
COc1cccc(N2CCN(C(=O)C3CCN(S(=O)(=O)c4ccc5c(c4)CC(C)N5C(C)=O)CC3)CC2)c1 (configuration not stated)	FUS yeast rescue 14µM (no result: Abeta rescue)
CCOc1ccccc1NC(=O)COC(=O)c1cn(CC)c2nc(C)ccc2c1=O	TDP-43 yeast inh 35µM (no result: aSyn rescue)
Cc1cc(C)c2sc(N3CCN(C(=O)C4CC4)CC3)nc2c1	TDP-43 yeast inh 13µM (no result: aSyn rescue)
O=C(c1c(Cl)nc2sccn12)N1CCN(c2cccc(Cl)c2)CC1	TDP-43 yeast inh 14µM
O=C(NCCc1csc2nc(-c3cccc(F)c3)nn12)c1ccc(Br)o1	TDP-43 yeast inh 35µM (no result: aSyn rescue)
Cc1ccccc1OCCCc1c(C)n[nH]c1C	TDP-43 yeast inh 20µM
O=C1ON=C(c2ccccc2)/C1=C/c1ccc(OS(=O)(=O)c2ccccc2)cc1	TDP-43 yeast inh 12.6µM (no result: FUS yeast rescue)
Cc1ccc(CN(C)C(=O)c2cccc(S(=O)(=O)N3CCc4ccccc4C3)c2)o1	TDP-43 yeast inh 35µM
O=C(C1CCN(c2cncnc2)CC1)N1CCCC1	none (no result: TDP-43 yeast inh, aSyn rescue, Abeta rescue)
Cn1nc(-c2ccccc2)c(C(=O)Nc2ccc(C(F)(F)F)cc2)c1Cl	none
CN1/C(=C/C(=O)c2nc(S(C)(=O)=O)ncc2Cl)C(C)(C)c2ccccc21	TDP-43 yeast inh 13µM (no result: FUS yeast rescue)
Clc1ccccc1COc1ccccc1-c1nnco1	TDP-43 yeast inh 3.2µM
O=C(c1cccc(C(F)(F)F)c1)N1CC[C@H]2[C@H](CCCN2Cc2ccc(F)cc2)C1	none (no result: TDP-43 yeast inh, aSyn rescue, Abeta rescue)
Cn1c(SCc2c(Cl)cccc2Cl)nnc1-c1cccs1	TDP-43 yeast inh 18µM
Cc1ccc(SCCNS(=O)(=O)c2ccc(F)cc2)cc1	TDP-43 yeast inh inconclusive
O=C(COC(=O)/C=C/c1ccco1)NCc1ccc2c(c1)OCO2	TDP-43 yeast inh 16µM
Oc1ccc(Nc2nc(-c3cccnc3)cs2)cc1	none
COc1ccc(NC(=O)c2cc3c(C)nn(-c4ccccc4)c3s2)cc1	none (no result: TDP-43 yeast inh, aSyn rescue, Abeta rescue)
O=C(c1ccccc1)N1CCN(c2ncnc3sc4c(c23)CCC4)CC1	TDP-43 yeast inh 22µM
CCOC(=O)[C@]12CCCC=C1N(Cc1ccc(OC)cc1)C(=O)[C@@H]2CC(=O)NCc1cccc2ccccc12	none (no result: TDP-43 yeast inh, aSyn rescue, Abeta rescue)
COC1=C[C@H](C(=O)NCCNC(C)=O)[C@@]2(C)Cc3ccccc3[C@H]2CC1=O	none (no result: TDP-43 yeast inh, aSyn rescue, Abeta rescue)
COc1cccc(N2CCN(c3cnc4ccccc4n3)CC2)c1	TDP-43 yeast inh 35µM
COC(=O)c1cc(C(c2ccccc2O)C2CCC(C)(C)O2)n2ccccc12 (configuration not stated)	none (no result: TDP-43 yeast inh, aSyn rescue, Abeta rescue)
CCn1c(COc2ccccc2)nnc1SCC(=O)Nc1ccc(Oc2ccccc2)cc1	none (no result: TDP-43 yeast inh, aSyn rescue, Abeta rescue)
Cc1[nH]c2c(Br)cccc2c1[C@H]1[C@@H](CC#N)C1(C)C	TDP-43 yeast inh 22µM
O=C(c1cc2cc(F)ccc2[nH]1)N1CCCC(Nc2ccc(F)cc2)C1 (configuration not stated)	TDP-43 yeast inh 18µM
COc1ccc(C2=CC(=O)C[C@H](c3ccc(F)cc3)C2)cc1F	FUS yeast rescue inconclusive, TDP-43 yeast inh 22µM
CCN1CCCC1CN(Cc1cc2cc(C)cc(C)c2[nH]c1=O)C(=O)Nc1ccccc1OC (configuration not stated)	FUS yeast rescue 32µM
O=C(CCC1CCCCC1)NNC(=O)NC12CC3CC(CC(C3)C1)C2	FUS yeast rescue 25.1µM
C[C@H]1[C@@H](NCc2ccccc2)CC[C@@]23CCCN2C(=O)CCC[C@@H]13	none (no result: TDP-43 yeast inh, aSyn rescue, Abeta rescue)
O=C(Nc1nc2c(Cl)cccc2s1)C1CC1	none
COc1ccc(NC(=O)c2cc(-c3cc(F)ccc3OCC3CCCO3)n[nH]2)c(C)c1 (configuration not stated)	FUS yeast rescue inconclusive, TDP-43 yeast inh 12.6µM
COc1ccccc1N1CCN(C(=O)c2cc(-c3ccc(C)c(F)c3)on2)CC1	TDP-43 yeast inh 35.5µM (no result: aSyn rescue)
